Reference: the supplement of paper PMC6089552
In all, about 3,200 compounds went through this assay and about 300 (9.4%) showed activity. Shown is part of a subset that was picked to be rich in actives.

Test system: A673/TR/shEF
Assay: cell viability (LOESS-normalised, relative to median of negative controls) (log2 ratio); higher = more viable cells (less compound effect), active = hit call of the paper (over 3 MAD below the median)
Conditions: treatment time: 72 h
Outline: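 Doxycycline, present or absent from 24 h before compounds, was used to induce EWS-FLI1 shRNA knockdown in A673/TR/shEF Ewing sarcoma cells at 1,500 per well in 384-well plates. Cells then received library compounds at two or more concentrations, or DMSO controls, for three days. Viability was measured by CellTiter-Glo luminescence on an Envision reader, and per-plate LOESS correction, division by the negative-control median and log2 transformation followed.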

[1] = 0.25 µM, library screen: screen1, EWS-FLI1 expression: high (no doxycycline)
[2] = 0.25 µM, library screen: screen1, EWS-FLI1 expression: low (doxycycline-induced shRNA knockdown)
[3] = 2.5 µM, library screen: screen1, EWS-FLI1 expression: high (no doxycycline)
[4] = 2.5 µM, library screen: screen1, EWS-FLI1 expression: low (doxycycline-induced shRNA knockdown)
[5] = 0.25 µM, library screen: screen2, EWS-FLI1 expression: high (no doxycycline)
[6] = 0.25 µM, library screen: screen2, EWS-FLI1 expression: low (doxycycline-induced shRNA knockdown)
[7] = 2.5 µM, library screen: screen2, EWS-FLI1 expression: high (no doxycycline)
[8] = 2.5 µM, library screen: screen2, EWS-FLI1 expression: low (doxycycline-induced shRNA knockdown)

Measured: cell viability (log2)

COc1cc2c(cc1OC)[C@@H]1C(=O)c3ccc4oc(C(C)C)cc4c3O[C@@H]1CO2
inactive: [1] 0.0223 | [2] 0.0518 | [4] -0.129
active: [3] -0.307

COc1cc2c(cc1OC)C1C(=O)c3ccc(O)c(CC=C(C)C)c3OC1CO2 (configuration not stated)
inactive: [1] 0.0263 | [2] 0.0494 | [3] 0.046 | [4] 0.0598

C=C(C)[C@H]1Cc2c(ccc3c(=O)c4c(oc23)COc2cc(OC)c(OC)cc2-4)O1
inactive: [1] 0.0952 | [2] -0.0101 | [3] 0.0848 | [4] -0.0847

C=C(C)[C@H]1Cc2c(ccc3c2O[C@@H]2COc4cc(OC)c(OC)cc4[C@@H]2C3=O)O1
active: [1] -1.71 | [2] -0.663 | [5] -0.962 | [6] -0.539 | [3] -2.87 | [4] -1.24 | [7] -2.41 | [8] -0.955 | 25 µM, library screen: screen2, EWS-FLI1 expression: high (no doxycycline) -3.79 | 25 µM, library screen: screen2, EWS-FLI1 expression: low (doxycycline-induced shRNA knockdown) -1.03
inactive: 0.025 µM, library screen: screen2, EWS-FLI1 expression: high (no doxycycline) 0.0593 | 0.025 µM, library screen: screen2, EWS-FLI1 expression: low (doxycycline-induced shRNA knockdown) 0.0961

COc1cc2c(cc1OC)[C@H]1C(=O)c3ccc4c(c3O[C@H]1CO2)C[C@@H](C(C)C)O4
active: [1] -1.56 | [2] -0.67 | [3] -2.2 | [4] -0.747

COc1cc2c(cc1OC)-c1c(oc3c4c(ccc3c1=O)OC(C(C)C)C4)CO2 (configuration not stated)
inactive: [1] 0.0422 | [2] 0.0484 | [3] 0.122 | [4] 0.0221

CCOP(=S)(OCC)SCn1c(=O)oc2cc(Cl)ccc21
inactive: [1] 0.0867 | [2] 0.153 | [3] 0.166 | [4] 0.163

CCOCN(C(=O)CCl)c1c(C)cccc1CC
inactive: [1] 0.105 | [2] 0.0121 | [3] 0.0903 | [4] -0.17

CC(=O)O[C@@H]1C2CC[C@@H]3C1(C[C@@H](O)[C@@]1(O)[C@@H](C[C@H](O)C1(C)C)[C@]3(C)O)C[C@@]2(C)O (some centres not stated)
inactive: [1] 0.0646 | [2] 0.00107 | [3] 0.0644 | [4] 0.0594

COc1cc2occc2c2oc(=O)ccc12
inactive: [1] 0.133 | [2] -0.00777 | [3] 0.146 | [4] 0.0199

CCOC(=O)CC(SP(=S)(OC)OC)C(=O)OCC (configuration not stated)
inactive: [1] 0.0518 | [2] 0.0626 | [3] 0.101 | [4] 0.14

CN[C@@H]1[C@@H](O)[C@@H](O[C@@H]2[C@@H](O)[C@H](O[C@H]3O[C@H](CN)CC[C@H]3N)[C@@H](N)C[C@H]2N)OC[C@]1(C)O
inactive: [1] 0.0502 | [2] -0.0312 | [3] 0.184 | [4] 0.0476

CC1(C)C2CC(=O)[C@]3(C)C(CC[C@@]4(C)[C@H](c5ccoc5)OC(=O)[C@H]5O[C@]543)[C@@]2(C)C=C[C@@H]1O (some centres not stated)
inactive: [1] 0.0868 | [2] 0.0799 | [3] 0.177 | [4] 0.105

Oc1cc2c(cc1O)[C@H]1c3ccccc3CN[C@@H]1CC2
inactive: [5] 0.0852 | [6] -0.0099 | [7] 0.117 | [8] 0.00998

CC(C)N(CCC(C(N)=O)(c1ccccc1)c1ccccn1)C(C)C (configuration not stated)
inactive: [1] 0.118 | [2] 0.068 | [5] 0.102 | [6] 0.0965 | [3] 0.167 | [4] 0.146 | [7] 0.0737 | [8] 0.0918

O=S1OCC2C(CO1)C1(Cl)C(Cl)=C(Cl)C2(Cl)C1(Cl)Cl (configuration not stated)
inactive: [1] 0.126 | [2] 0.0993 | [3] 0.0998 | [4] -2.97

COc1ccc(CCN)cc1O
inactive: [5] 0.19 | [6] 0.105 | [7] 0.0411 | [8] 0.0823

CC1(C)C2C[C@@H](O)[C@]3(C)C(CC[C@@]4(C)[C@H](c5ccoc5)OC(=O)[C@H]5O[C@]543)[C@@]2(C)[C@@H](O)C[C@H]1O (some centres not stated)
inactive: [1] 0.0675 | [2] 0.0959 | [3] 0.135 | [4] 0.0584

C[N+]1(C)[C@H]2CC(OC(=O)C(CO)c3ccccc3)C[C@H]1[C@H]1O[C@H]12 (some centres not stated)
inactive: [5] 0.258 | [6] 0.0872 | [7] 0.133 | [8] -0.00973

CO[C@H]1[C@H](O)[C@H](O[C@H]2CC[C@@]3(C=O)[C@H](CC[C@@H]4[C@@H]3CC[C@]3(C)[C@@H](C5=CC(=O)OC5)CC[C@]43O)C2)O[C@@H](C)[C@@H]1O
active: [1] -3.17 | [2] -3.22 | [3] -3.52 | [4] -4.22

CO[C@H]1[C@H](O)[C@H](O[C@H]2CC[C@@]3(C)[C@H](CC[C@@H]4[C@@H]3CC[C@]3(C)[C@@H](C5=CC(=O)OC5)CC[C@]43O)C2)O[C@@H](C)[C@@H]1O
inactive: [1] 0.0843 | [2] 0.064
active: [3] -4.02 | [4] -4.27

C[C@@H]1[C@H](O)[C@@H](C)/C=C/C=C/CC/C=C/C=C/C=C/C=C/C(O[C@H]2O[C@H](C)[C@@H](O)[C@H](N)[C@@H]2O)CC2O[C@](O)(CC(O)C(O)CCC(O)CC(O)CC(O)CC(=O)O[C@H]1C)CC(O)C2C(=O)O (some centres not stated)
inactive: 0.103 µM, library screen: screen3, EWS-FLI1 expression: high (no doxycycline) 0.0278 | 0.103 µM, library screen: screen3, EWS-FLI1 expression: low (doxycycline-induced shRNA knockdown) 0.00627 | [1] 0.0655 | [2] 0.0679 | 0.308 µM, library screen: screen3, EWS-FLI1 expression: high (no doxycycline) 0.00683 | 0.308 µM, library screen: screen3, EWS-FLI1 expression: low (doxycycline-induced shRNA knockdown) 0.0137 | 0.926 µM, library screen: screen3, EWS-FLI1 expression: high (no doxycycline) 0.00828 | 0.926 µM, library screen: screen3, EWS-FLI1 expression: low (doxycycline-induced shRNA knockdown) 0.0539 | [3] 0.133 | [4] 0.104 | 2.8 µM, library screen: screen3, EWS-FLI1 expression: high (no doxycycline) -0.00919 | 2.8 µM, library screen: screen3, EWS-FLI1 expression: low (doxycycline-induced shRNA knockdown) 0.0174 | 8.3 µM, library screen: screen3, EWS-FLI1 expression: high (no doxycycline) 0.0134 | 8.3 µM, library screen: screen3, EWS-FLI1 expression: low (doxycycline-induced shRNA knockdown) 0.0644 | 25 µM, library screen: screen3, EWS-FLI1 expression: high (no doxycycline) 0.0075 | 25 µM, library screen: screen3, EWS-FLI1 expression: low (doxycycline-induced shRNA knockdown) 0.0194
